Here are results for 96 compounds from PubChem BioAssay AID1910 (Broad Institute, 2009).

Hit rate of the full screen: of about 300,000 compounds, about 950 (0.32%) were called active. Shown is part of a subset that was picked to be rich in actives. Values without a mark were called inactive.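 The calls were made as follows: active = mean activation of at least 10% of the iron chelator positive control signal, with at least half of replicates also reaching 10%; inconclusive = mean and replicate majority disagree about reaching 10%; inactive = mean and most replicates under 10%.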

A short description of this experiment: hypoxia response element reporter activation – cell-based, U2OS HRE-luciferase, luminescence, primary screen (AID 1910). Particulars: active compounds read high, screened at 7.5 µM (by protocol), normalized: DMSO 0%, desferrioxamine 100%.
For `CCc1cccc(C)c1NC(=O)COC(=O)CC1CCCC1`, the activation was -0.451%.
The same measure for `CCOc1ccc(C(C)=O)cc1COC(=O)CNC(=O)c1cccs1`: 0.00171%; for `Cc1ccc(Cl)cc1NC(=O)c1ccccn1`: 1.23%; for `CCN(CC(=O)Nc1cc(Cl)ccc1C)C(=O)Cn1c(=O)cnc2ccccc21`: -0.594%.
The same measure for `CC1CC(C)CN(CCCNC(=O)Cn2ncc3c([nH]c4ccccc43)c2=O)C1` (stereo unspecified): -0.555%.
The same measure for `O=C(NCCCN1CCOCC1)c1cc(-c2ccccc2F)no1`: 10.1% (active); for `CCOC(=O)c1ccc(NC(=O)c2c(NCc3ccccc3)[nH]c(=O)[nH]c2=O)cc1`: 0.835%; for `CC(C)C(O)C1CCN(Cc2nc(Cc3ccccc3Cl)no2)CC1` (stereo unspecified): 0.0858%.
`COc1cccc(/C=N/NC(=O)c2[nH]nc3c2CCc2ccccc2-3)c1O`: the activation is 46.5% (active).
The same measure for `c1ccc(NCc2cccc3ccccc23)nc1`: -34.2%; for `C=CCC1(C(=O)N(C)Cc2ccccc2)CCN(C(=O)OC(C)(C)C)CC1`: -0.424%; for `COc1cc([N+](=O)[O-])cc([N+](=O)[O-])c1NC(=O)N1CCOCC1`: -0.133%.
For the compound `Cc1ccccc1OCC(=O)Nc1ccc2c(c1)ncn2C`, the activation is 1.83%.
In the case of `Cc1ccc2nnn(Cc3cccc(C(C)(C)C)c3O)c2c1` it was -0.574%; in that of `C/C(=N\NC(=O)Cc1ccc(Br)cc1)c1cccnc1`, 24.8% (active); in that of `C=CCNC(=O)/C=C/c1ccc(C(C)C)cc1`, 2.38%.
On to `O=C(NCc1ccc2c(c1)OCO2)c1c(O)nc2sccn2c1=O`, for which the activation is -0.288%.
The same measure for `Cc1nn(C)cc1C(=O)c1ccccc1`: 0.273%; for `Oc1ccc(/C=N/NC2=NCCCCC2)c(O)c1`: 1.31%.
`CCN(CC(=O)Nc1c(F)cccc1F)C(=O)c1ccc(Sc2nncn2C)c([N+](=O)[O-])c1`: the activation was 0.52%.
On to `CC(=O)c1nn(-c2ccc(C)cc2)cc1C(=O)c1cccc(Br)c1`, for which the activation was -0.49%.
The same measure for `COc1ccc(Cl)cc1NC(=O)CN(C)C(=O)c1cc(-c2cccs2)nn1-c1ccccc1`: 1.06%.
As to `Cc1nc2ccccc2nc1N/N=C/c1ccc(O)cc1O`, the activation was 15.9% (active).
As to `COc1cc(-c2nnc(NC(=O)C3=COCCO3)o2)cc(OC)c1OC`, the activation is -0.75%.
In the case of `Cc1ccc(SCc2c(C(=O)N/N=C/C3CC=CCC3)nnn2-c2nonc2N)cc1` (stereo unspecified) it was 0.655%; in that of `CC(NC(=O)c1cc(-c2ccccc2)on1)c1ccccc1` (stereo unspecified), 0.0998%.
Consider `O=S(=O)(NCCCc1ccccc1)c1ccc(Br)cc1`, for which the activation was -0.382%.
The same measure for `COc1ccc(-n2c(C)csc2=S)cc1`: 14.5% (active).
In the case of `O=C(NCCCN1CCOCC1)c1cc(-c2cccc(O)c2)on1` it was -0.131%; in that of `N[C@@H](Cc1ccccc1)C(=O)N1CCOCC1`, 1.05%.
The same measure for `O=C1CCCN2N=C(SCC(=O)Nc3ccc(Br)cc3)SC2=N1`: 20.5% (active).
Take `CC(=O)Nc1ccc(S(=O)(=O)N2CCC(NC(=O)c3ccccc3)CC2)cc1`: the activation is -33.2%.
Consider `COc1ccc(O)c(/C=N/N=C/c2cccc([N+](=O)[O-])c2)c1`, for which the activation was -2.34%.
With `O=C(CCCO)N/N=C/c1cc(Br)ccc1O`, the activation was -1.18%.
The same measure for `O=C(COc1coc(CN2CCN(c3ccccc3)CC2)cc1=O)N1CCc2ccccc21`: 0.142%.
The same measure for `CC1CCc2[nH]c3ccc(C(=O)N(C)CC(=O)Nc4cccc(F)c4)cc3c2C1` (stereo unspecified): 0.749%; for `COc1ccccc1OCCCCCCN1CCN(C)CC1`: 0.237%.
As to `Oc1ccc(CN2CCN(c3ncccn3)CC2)cc1`, the activation is -0.81%.
Take `Cc1cc(NC(=O)CSC2=NS(=O)(=O)c3cc(Cl)ccc3N2)no1`: the activation is 1.88%.
In the case of `O=C(NC1CCCCC1)c1cc(C2CC2)on1` it was 1.35%; in that of `Cc1ccc(Nc2c3c(nc4ccccc24)CCC3)cc1`, 97.4% (active); in that of `Cc1ccccc1N1CCN(Cc2nc(Cc3ccccc3F)no2)CC1`, 0.117%.
For `Oc1ccc(Br)cc1/C=N/Nc1ccccn1`, the activation was 90.5% (active).
In the case of `COc1cc(N)c(Cl)cc1C(=O)OCC(=O)c1ccc2c(c1)NC(=O)CO2` it was 0.0757%.
In the case of `O=C(Nc1ncccc1O)c1ccc(S(=O)(=O)N2CCCCCC2)cc1` it was 3.25%.
Turning to `CCN(CC)c1ccc(/C=N/NC(=O)c2cnccn2)c(O)c1`, the activation was 95.3% (active).
On to `COc1cccc(/C=N/Nc2cc(C)nc(-c3ccccc3O)n2)c1O`, for which the activation is 0.0705%.
In the case of `Cc1cc(Oc2ccccc2)nc(N2CCOCC2)n1` it was 686% (active).
The same measure for `O=C(Cc1ccccc1)n1nc(-c2ccccc2)nc1NCc1ccco1`: 1.38%.
On to `CN1CCN(c2ccc(S(=O)(=O)N3CCOCC3)cc2NC(=O)CCc2ccccc2)CC1`, for which the activation was 0.124%.
In the case of `Fc1ccc(-c2ccc(NCCN3CCOCC3)nn2)cc1` it was 3.51%.
The same measure for `Oc1ccc(/C=N/Nc2nc(-c3ccccc3F)nc3ccccc23)c(O)c1`: 0.0261%.
Consider `CC1(C)CC(=O)C(C=NCCN2CCN(C(=S)Nc3cccc(Cl)c3)CC2)=C(O)C1`, for which the activation is 233% (active).
With `CCOc1ccc(N(CC(=O)OC)S(=O)(=O)c2c(C)noc2C)cc1`, the activation was -0.196%.
As for `Cc1cccc(CCNC(=O)Cn2ncc3c([nH]c4ccc(C)cc43)c2=O)c1`, the activation was 67.3% (active).
The same measure for `Cc1c(Cl)c([N+](=O)[O-])nn1CCCC(=O)Nc1cc(Cl)ccc1Cl`: -0.466%.
In the case of `CCCn1nc(C(=O)NNC(=O)CCOc2ccccc2OCC)c2ccccc2c1=O` it was 0.594%; in that of `Cc1ccccc1C(=O)N1CCC(C(=O)Oc2ccc(C#N)cc2)CC1`, -0.988%.
In the case of `O=C(CSc1ccc(/C=N/NC(=O)c2cccc(F)c2)o1)Nc1ccccc1` it was 0.0126%; in that of `Cc1cc(N2CCN(c3ccccc3)CC2)nc(N2CCOCC2)n1`, -0.818%.
Take `COCCNC(=S)N(CCc1c(C)[nH]c2ccc(C)cc12)Cc1cccnc1`: the activation is 0.573%.
The same measure for `O=C(CSc1nnc2c(n1)[nH]c1ccccc12)NC1CCCCC1`: 0.503%.
In the case of `C/C(=N\NC(=O)c1ccccc1F)c1ccccn1` it was 1.74%.
In the case of `CCS(=O)(=O)Nc1cc(C(=O)OC)ccc1C(=O)OC` it was -0.124%.
Turning to `COc1ccccc1CCNS(=O)(=O)c1cc2c3c(c1)C(C)C(=O)N3CCC2` (stereo unspecified), the activation is 80.8% (active).
For `Oc1c(CN2CCN(c3ccc(F)cc3)CC2)cc(Cl)c2cccnc12`, the activation was 57.7% (active).
The same measure for `C/C(=N\NC(N)=S)c1cccnc1`: -0.0419%; for `O=C(COc1coc(CN2CCN(c3ccccc3F)CC2)cc1=O)N1CCc2ccccc21`: 0.2%; for `CCN(CC)c1ccc(/C=N/Nc2nc(C)cc(C)n2)c(O)c1`: 1.77%.
With `CC(C)N(Cc1ccccc1)C(=O)COC(=O)c1ccccc1SCC(=O)N1CCCC1`, the activation was -0.658%.
In the case of `NS(=O)(=O)c1cc(C(=O)OCC(=O)NNC(=O)c2ccccc2)ccc1Cl`, the activation is 0.0895%.
Take `CN(Cc1cnccn1)C(=O)c1cc(COc2cccc(C(F)(F)F)c2)on1`: the activation is -2.19%.
In the case of `CCN(CCO)C(=S)Nc1cc(C(=O)OC)ccc1C(=O)OC` it was -0.0671%; in that of `COc1cc(OC)cc(C(=O)NNC(=O)CNC(=O)c2ccc(Br)o2)c1`, 0.191%; in that of `COc1ccc(N2CC(C(=O)NCCN3C(=O)S/C(=C\c4cccnc4)C3=O)CC2=O)c(OC)c1` (stereo unspecified), 0.0693%.
As for `CC1C(=O)N2CCCc3cc(S(=O)(=O)NCc4ccc(F)cc4)cc1c32` (stereo unspecified), the activation is 2.62%.
In the case of `Cc1nc2nc3c(cn2n1)C(=O)CC(c1ccccc1)C3` (stereo unspecified) it was 842% (active); in that of `COc1cc(NC(=O)C2CC(c3ccccc3O)=NO2)c(OC)cc1Cl` (stereo unspecified), -1.02%.
In the case of `Cc1c(C(=O)Nc2ccccn2)oc2ccc(Br)cc12` it was 2.61%; in that of `CCCCn1c(N)c(N(CC(C)C)C(=O)C2CSC3(C)CCC(=O)N23)c(=O)[nH]c1=O` (stereo unspecified), 0.199%; in that of `O=C(NC1CCCC1)c1cc(-c2ccccc2)on1`, 25.3% (active).
In the case of `Cc1ccc(/C=N/NC(=O)CSc2ccccn2)o1` it was -0.331%; in that of `COc1ccc(NC(=O)NCCN2CCN(c3ccc(C)cc3)CC2)c(Cl)c1`, 2.29%.
Turning to `CC(=O)Nc1ccc(Nc2c3ccccc3nc3ccccc23)cc1`, the activation is 7.58%.
For `COc1cccc(NC(=O)CSc2nccn(-c3ccc4c(c3)OCCO4)c2=O)c1`, the activation was 0.704%.
As to `COc1ccc(S(=O)(=O)N2CCOC2CNC(=O)C(=O)NCc2ccncc2)cc1OC` (stereo unspecified), the activation is 0.131%.
In the case of `Cc1cccc(OCCC(=O)Nc2cc(S(=O)(=O)N3CCCCC3)ccc2N2CCOCC2)c1` it was -0.617%; in that of `O=C(COc1coc(CN2CCN(c3ccccc3)CC2)cc1=O)Nc1ccccc1F`, 0.427%; in that of `CCOc1ccc(NC(=O)c2ccc(NC(=O)CN3C(=O)C(=O)N(CC(C)C)C3=O)cc2)cc1`, -0.207%.
The same measure for `Cc1ccc(OCC(=O)NC(C)c2ccccc2)c([N+](=O)[O-])n1` (stereo unspecified): -1.24%; for `Nc1ccc(C(=O)NCc2ccccc2)cc1`: -0.0134%; for `C=CCOc1ccc(/C=C/C(=O)OCC(=O)NC(C)c2ccc(F)cc2)cc1` (stereo unspecified): -1.98%.
Turning to `Cc1ccc(S(=O)(=O)N2CCN(C(=O)c3ccccc3-c3nc4ccccc4s3)CC2)c(C)c1`, the activation is -37.1%.
In the case of `CN1CCCC(OC(=O)COc2ccc(Br)cc2)C1` (stereo unspecified) it was -0.189%.
The same measure for `Cc1ccc(C(=O)Nc2nnc(C3=COCCO3)o2)cc1C`: 0.0306%; for `N#CCC(=O)N/N=C/c1ccc(SCC(=O)Nc2ccccc2)o1`: 105% (active).
